In ChEMBL document CHEMBL4808148, “HDAC6 screening dataset using tau-based substrate in an enzymatic assay yields selective inhibitors and activators” (2021):
The campaign covered roughly 5,600 compounds. About 390 (7%) showed an effect of 50% or more. What follows is part of a selection rich in strong results, with near analogues and random picks from the rest.

Target: T1, Protein deacetylase HDAC6 (Homo sapiens) (UniProt Q9UBN7)
T1 sequence (whole entry): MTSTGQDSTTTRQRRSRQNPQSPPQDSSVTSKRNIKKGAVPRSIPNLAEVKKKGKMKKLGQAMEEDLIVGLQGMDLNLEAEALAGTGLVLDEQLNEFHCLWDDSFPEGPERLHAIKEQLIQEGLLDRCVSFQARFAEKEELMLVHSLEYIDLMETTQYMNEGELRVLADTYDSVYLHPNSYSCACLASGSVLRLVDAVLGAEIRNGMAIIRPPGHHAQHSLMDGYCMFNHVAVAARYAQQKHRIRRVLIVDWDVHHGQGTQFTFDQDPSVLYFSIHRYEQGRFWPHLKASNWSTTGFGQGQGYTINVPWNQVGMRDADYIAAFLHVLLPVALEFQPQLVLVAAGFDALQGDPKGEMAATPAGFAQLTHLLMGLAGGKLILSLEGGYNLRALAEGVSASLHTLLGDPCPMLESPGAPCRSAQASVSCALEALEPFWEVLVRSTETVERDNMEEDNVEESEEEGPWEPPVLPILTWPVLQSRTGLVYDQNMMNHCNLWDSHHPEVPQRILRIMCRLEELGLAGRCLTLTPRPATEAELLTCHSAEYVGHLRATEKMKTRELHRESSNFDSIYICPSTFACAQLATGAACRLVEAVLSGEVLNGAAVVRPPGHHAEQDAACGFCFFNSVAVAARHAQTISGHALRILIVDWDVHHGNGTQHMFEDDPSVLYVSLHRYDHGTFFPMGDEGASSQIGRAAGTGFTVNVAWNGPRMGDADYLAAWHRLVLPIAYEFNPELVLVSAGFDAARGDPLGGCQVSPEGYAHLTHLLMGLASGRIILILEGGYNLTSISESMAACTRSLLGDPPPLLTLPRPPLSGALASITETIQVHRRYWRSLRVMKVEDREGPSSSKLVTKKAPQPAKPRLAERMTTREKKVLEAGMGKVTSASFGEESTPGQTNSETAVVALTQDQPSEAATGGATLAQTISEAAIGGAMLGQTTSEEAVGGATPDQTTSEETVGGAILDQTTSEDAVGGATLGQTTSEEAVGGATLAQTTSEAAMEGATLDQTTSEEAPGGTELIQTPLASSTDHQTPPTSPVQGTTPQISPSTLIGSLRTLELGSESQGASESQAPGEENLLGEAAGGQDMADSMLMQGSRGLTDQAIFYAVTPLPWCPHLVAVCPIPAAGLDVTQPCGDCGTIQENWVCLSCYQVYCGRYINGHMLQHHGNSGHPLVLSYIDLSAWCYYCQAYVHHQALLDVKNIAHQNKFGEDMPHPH
Conditions: at 10 µM

SMILES	inhibition [%]
CCOC(=O)COc1ccc2c(=O)cc(-c3ccccc3)oc2c1	46.4
CCCCCNCC(N)=O	19.9
CC(C)C[C@H](NC(=O)CNC(=O)[C@H](Cc1ccc(O)cc1)NC(=O)[C@H](CO)NC(=O)[C@H](Cc1c[nH]c2ccccc12)NC(=O)[C@H](Cc1cnc[nH]1)NC(=O)[C@@H]1CCC(=O)N1)C(=O)N[C@@H](CCCNC(=N)N)C(=O)N1CCC[C@H]1C(=O)NCC(N)=O	18.4
CCNC(=O)[C@@H]1CCCN1C(=O)[C@H](CCCNC(=N)N)NC(=O)[C@H](CC(C)C)NC(=O)[C@@H](CC(C)C)NC(=O)[C@H](Cc1ccc(O)cc1)NC(=O)[C@H](CO)NC(=O)[C@H](Cc1c[nH]c2ccccc12)NC(=O)[C@H](Cc1c[nH]cn1)NC(=O)[C@@H]1CCC(=O)N1	33.6
N=C(N)NCCC[C@H](NC(=O)c1sccc1NS(=O)(=O)c1cccc2nsnc12)C(=O)O	-2.5
O=C(O)c1cc(=O)c2ccccc2o1	-1.55
Cc1cc(C)c(/C=C2\C(=O)Nc3ccccc32)[nH]1	88.8
COc1cc(/C=C(\C#N)C(N)=O)cc(CSc2nc3ccccc3s2)c1O	17.9
Nc1nc(N)c2nc(-c3cccc(O)c3)cnc2n1	88.7
CCOc1ccc(NC(C)=O)cc1	-4.35
N[C@H]1C[C@@H]1c1ccc(-c2cccc(O)c2)cc1	77.4
CN(NC(=O)CC(=O)NN(C)C(=S)c1ccccc1)C(=S)c1ccccc1	1.95
COc1cc(NC(=O)Nc2cccc(CNC(=O)O[C@H]3CCOC3)c2)ccc1-c1cnco1	38.8
Cc1cc(OI)c(C(C)C)cc1-c1cc(C(C)C)c(OI)cc1C	7.55
Nc1cccc(-c2cc3c(Oc4cccc(O)c4)ncnc3[nH]2)c1	55.1
COc1cc(C=O)c([N+](=O)[O-])cc1OC	11.8
Nc1ccc(/N=N/c2ccccc2)c(N)n1	102
OCCNCCCOc1cccc(Cl)c1Cl	15.6
Cc1cc(C)c(N(Cc2ccccc2)S(=O)(=O)c2ccc(OCCNC(=O)c3cc4ccccc4o3)cc2)c(C(=O)NO)c1	71.8
Cc1nc(Nc2ncc(C(=O)Nc3c(C)cccc3Cl)s2)cc(N2CCN(CCO)CC2)n1	21.2
CC(=O)c1c(C)c2cnc(Nc3ccc(N4CCNCC4)cn3)nc2n(C2CCCC2)c1=O	3.93
CCN(CC)CCNC(=O)c1c(C)[nH]c(/C=C2\C(=O)Nc3ccc(F)cc32)c1C	16.3
c1cc(-c2sc(-c3ccncc3)c(-c3ccncc3)c2-c2ccncc2)ccn1	17
COc1ccc(C(=O)/C(Cc2cc(OC)c(OC)c(OC)c2)=C(\C(=O)O)c2ccc3c(c2)OCO3)cc1	26.5

SMILES	inhibition [%]
Cc1ccc(-c2csc3ncnc(SCCC(=O)O)c23)cc1	22.2
C[C@@H]([C@H](C)O)[C@H](N)C(=O)O	-7.36
Nc1c2c(nc3ccccc13)CCCC2O (stereo not drawn)	7.55
O=C(O)C1=CCNCC1	5.63
CCCCCCCCCCCCCC[C@@H](O)[C@@H](O)[C@@H](N)CO	0.56
O=S(=O)(O)c1ccc2[nH]c(-c3ccccc3)nc2c1	84.1
CCC(C)(C)C(=O)C(=O)N1CCC[C@H]1C(=O)OCCCc1cccnc1	-5.62
Cn1cc(/C=C2/C(=O)Nc3cccnc32)c2ccccc21	99.5
C=C1NC[C@H](O)[C@@H](C(=O)O)N1	-0.94
Nc1nc(N)c2nc(-c3ccccc3)c(N)nc2n1	19.4
COc1cc(/C=C/c2ccc(O)cc2)cc(OC)c1	99
O=C1c2c(O)ccc(O)c2C(=O)c2c(NCCNCCO)ccc(NCCNCCO)c21	28.6
CC(C)c1ccc(CC(=O)N2CCC[C@@H](c3cccc(OC(C)(C)C(=O)O)c3)C2)cc1	24.2
O=C(c1ccc(-c2ccc(Cl)cc2)o1)N(Cc1ccccn1)c1ccc(N2CCNCC2)cc1	9.26
CCCC(=O)C1CCN(c2ncnc3c2CN(C(=O)c2ccc(-c4ccccc4)cc2)CC3)CC1	2.41
N#Cc1c(N)nc(SCc2ncc[nH]2)c(C#N)c1-c1ccc(O)cc1	54.7
CC(=O)Oc1ccccc1C(=O)O	2.2
CC[C@@H]1C[C@H](N(Cc2cc(C(F)(F)F)cc(C(F)(F)F)c2)C(C)=O)c2cc(C(F)(F)F)ccc2N1C(=O)OC(C)C	3.27
CCCCCCCC(=O)N[C@H](CN1CCCC1)[C@H](O)c1ccc2c(c1)OCCO2	6.2
O=C(COc1ccc(Cl)cc1)N1CCN(Cc2ccc3c(c2)OCO3)CC1	6.09
CC1(C)CC(=O)C(C2C3=C(CC(C)(C)CC3=O)Oc3ccccc32)C(=O)C1 (stereo not drawn)	-3.93
Cc1ccc(OCCSc2ncccn2)c(Br)c1	99.3
COc1cc2c(cc1OCCCN1CCCC1)N=C(N)C21CCC1	-4.1
O=c1ccc2cc3ccoc3cc2o1	17.5
